Reference: PubChem BioAssay
The source made the active and inactive calls.

Assays:
[1] = tested on: PRMT1 (protein arginine N-methyltransferase 1); assay: small molecules binding arginine methyltransferase PRMT1 – biochemical, small-molecule microarray, 635 nm fluorescence, primary screen (AID 1088); details: higher = more signal;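 further: binding of Prmt1 protein to compounds spotted on small-molecule microarray slides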
[2] = growth effects on S. cerevisiae YJM789 – YJM789 clinical isolate, OD600, 24 h, basal, primary screen (AID 1089); details: higher = more signal, called active from +8 up or from −8 down;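 further: growth of clinical yeast isolate S. cerevisiae YJM 789 seeded 1000 cells per well; test concentration not given here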
[3] = S. pombe growth modifiers, basal conditions – strain 972, OD600, 24 h, no modulator, primary screen (AID 1090);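 further: basal condition with compound alone and no growth modifier present; test concentration not given here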; details: S. pombe 972 growth, higher = more signal, called active from +8 up or from −8 down
[4] = budding yeast growth modifiers under rapamycin – strain BY4716, OD600, 96 h, primary screen (AID 1091); further: test concentration not given here; details: S. cerevisiae BY4716 + rapamycin, higher = more signal, called active from +8 up or from −8 down
[5] = molecular target: Torsin-1A-interacting protein 2 (Homo sapiens) (UniProt Q8NFQ8); assay: small molecules binding lysate-expressed LULL1 – cell lysate, human LULL1 lysate, 635/667 nm fluorescence, primary screen (AID 1092); details: small-molecule microarray, hLULL1 lysate binding, 635 nm fluorescence; higher = more signal;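 further: probe is lysate of COS7 cells overexpressing human LULL1; score merges per-feature 667 nm fluorescence with signal-to-noise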
[6] = optical density change of DRC41 E. coli – strain DRC41, OD650, 24 h, E. coli filamentation project, primary screen (AID 1093);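 further: MC1000 strain lacking acrAB efflux and sulA so SOS filamentation is blocked; test concentration not given here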; details: E. coli DRC41 growth, higher = more signal, called active from +8 up or from −8 down
[7] = probe aLefty2 binding to arrayed compounds – biochemical, biotinylated probe, 635/667 nm fluorescence, primary screen (AID 1094); details: small-molecule microarray, higher = more signal;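 further: score merges spot fluorescence near 667 nm with spot signal-to-noise ratio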
[8] = tested on: Noggin (protein binding on small-molecule microarray); assay: small molecules binding Noggin protein – biochemical, 635/667 nm fluorescence, primary screen (AID 1095); details: 635 nm fluorescence, higher = more signal;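 further: score merges 667 nm feature fluorescence with signal to noise over triplicate slides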
[9] = molecular target: Neurogenic locus notch homolog protein 3 (Homo sapiens) (UniProt Q9UM47); assay: small molecules binding NOTCH3 protein – biochemical, 635/667 nm fluorescence, primary screen (AID 1096); details: small-molecule microarray, 635 nm fluorescence, higher = more signal
[10] = probe aEGFR binding to arrayed compounds – biochemical, biotinylated probe, 635/667 nm fluorescence, primary screen (AID 1097); details: small-molecule microarray, higher = more signal;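 further: probe is a biotinylated anti-EGFR antibody binding compounds printed on slides; score combines fluorescence near 667 nm and signal to noise of each spot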

Chain of Neurogenic locus notch homolog protein 3 (Homo sapiens) (Q9UM47 whole entry, looked up): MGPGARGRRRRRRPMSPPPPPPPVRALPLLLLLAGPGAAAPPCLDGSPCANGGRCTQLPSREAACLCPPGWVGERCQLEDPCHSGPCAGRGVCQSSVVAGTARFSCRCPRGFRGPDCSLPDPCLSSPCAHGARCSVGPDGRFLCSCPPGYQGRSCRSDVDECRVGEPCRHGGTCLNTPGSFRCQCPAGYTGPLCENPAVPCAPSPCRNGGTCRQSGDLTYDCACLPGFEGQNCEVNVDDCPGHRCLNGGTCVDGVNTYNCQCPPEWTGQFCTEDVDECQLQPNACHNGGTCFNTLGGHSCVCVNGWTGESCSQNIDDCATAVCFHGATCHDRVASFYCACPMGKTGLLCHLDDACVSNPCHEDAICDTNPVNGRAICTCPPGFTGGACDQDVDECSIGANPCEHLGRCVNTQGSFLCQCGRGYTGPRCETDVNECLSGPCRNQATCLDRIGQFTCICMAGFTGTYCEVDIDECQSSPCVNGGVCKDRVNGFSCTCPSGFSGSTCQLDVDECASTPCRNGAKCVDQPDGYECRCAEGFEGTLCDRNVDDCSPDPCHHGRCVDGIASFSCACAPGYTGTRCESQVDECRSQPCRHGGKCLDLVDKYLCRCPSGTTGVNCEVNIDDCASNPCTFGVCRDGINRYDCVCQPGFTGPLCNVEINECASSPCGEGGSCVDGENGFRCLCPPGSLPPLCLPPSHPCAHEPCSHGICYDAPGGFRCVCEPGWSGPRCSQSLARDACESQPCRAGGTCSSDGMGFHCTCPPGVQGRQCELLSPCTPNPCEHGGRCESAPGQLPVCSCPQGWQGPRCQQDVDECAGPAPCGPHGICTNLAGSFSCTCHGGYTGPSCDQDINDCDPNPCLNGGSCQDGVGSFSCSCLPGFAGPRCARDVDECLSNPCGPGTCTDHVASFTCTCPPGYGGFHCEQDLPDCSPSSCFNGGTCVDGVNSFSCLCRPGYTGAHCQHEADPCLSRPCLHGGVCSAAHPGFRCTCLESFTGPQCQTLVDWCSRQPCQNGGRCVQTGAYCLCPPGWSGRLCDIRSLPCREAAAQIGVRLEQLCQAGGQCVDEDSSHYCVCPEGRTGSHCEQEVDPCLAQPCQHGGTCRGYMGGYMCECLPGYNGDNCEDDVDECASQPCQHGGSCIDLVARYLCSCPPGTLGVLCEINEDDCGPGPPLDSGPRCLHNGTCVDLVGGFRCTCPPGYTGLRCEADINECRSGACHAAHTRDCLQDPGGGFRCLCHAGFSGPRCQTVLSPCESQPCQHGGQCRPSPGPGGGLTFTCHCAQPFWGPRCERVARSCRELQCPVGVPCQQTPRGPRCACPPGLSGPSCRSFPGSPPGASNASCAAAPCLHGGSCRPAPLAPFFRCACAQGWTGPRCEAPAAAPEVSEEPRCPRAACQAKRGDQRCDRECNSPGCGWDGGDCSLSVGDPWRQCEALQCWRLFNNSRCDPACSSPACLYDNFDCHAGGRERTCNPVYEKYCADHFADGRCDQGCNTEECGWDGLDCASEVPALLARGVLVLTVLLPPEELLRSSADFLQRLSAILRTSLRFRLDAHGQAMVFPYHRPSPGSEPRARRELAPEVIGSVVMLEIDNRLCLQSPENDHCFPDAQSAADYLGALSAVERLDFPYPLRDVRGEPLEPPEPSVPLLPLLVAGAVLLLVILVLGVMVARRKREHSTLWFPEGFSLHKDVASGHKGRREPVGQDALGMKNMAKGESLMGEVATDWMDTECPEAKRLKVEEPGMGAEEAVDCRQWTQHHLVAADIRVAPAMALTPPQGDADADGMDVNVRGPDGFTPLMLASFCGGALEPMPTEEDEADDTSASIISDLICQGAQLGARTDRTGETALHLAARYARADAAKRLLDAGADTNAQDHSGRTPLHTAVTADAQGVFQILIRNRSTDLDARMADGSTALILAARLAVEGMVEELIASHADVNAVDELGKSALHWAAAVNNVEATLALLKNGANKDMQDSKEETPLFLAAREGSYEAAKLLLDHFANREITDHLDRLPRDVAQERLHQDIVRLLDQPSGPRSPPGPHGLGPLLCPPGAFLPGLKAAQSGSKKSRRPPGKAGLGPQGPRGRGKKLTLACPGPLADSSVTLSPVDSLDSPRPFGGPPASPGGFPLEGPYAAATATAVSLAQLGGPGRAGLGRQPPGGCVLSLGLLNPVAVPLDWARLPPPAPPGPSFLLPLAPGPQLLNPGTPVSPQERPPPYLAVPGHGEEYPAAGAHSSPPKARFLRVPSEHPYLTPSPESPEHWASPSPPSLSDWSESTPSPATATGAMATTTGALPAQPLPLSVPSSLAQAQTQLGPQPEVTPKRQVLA
Chain of Torsin-1A-interacting protein 2 (Homo sapiens) (Q8NFQ8 whole entry, looked up): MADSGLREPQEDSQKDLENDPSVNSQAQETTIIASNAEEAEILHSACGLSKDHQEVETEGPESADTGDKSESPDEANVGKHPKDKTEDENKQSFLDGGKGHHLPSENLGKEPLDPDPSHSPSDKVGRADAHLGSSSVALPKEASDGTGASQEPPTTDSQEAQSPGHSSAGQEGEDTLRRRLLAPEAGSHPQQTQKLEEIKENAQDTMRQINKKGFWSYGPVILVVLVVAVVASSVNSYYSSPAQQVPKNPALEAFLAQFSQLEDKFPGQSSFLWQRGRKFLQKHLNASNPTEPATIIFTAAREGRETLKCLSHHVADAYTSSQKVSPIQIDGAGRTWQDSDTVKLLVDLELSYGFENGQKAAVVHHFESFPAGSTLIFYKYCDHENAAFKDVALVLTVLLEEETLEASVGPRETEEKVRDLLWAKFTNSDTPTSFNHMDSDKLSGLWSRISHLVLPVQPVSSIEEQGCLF

| Compound | composite z-score [1] | z-score [2] | z-score [3] | z-score [4] | composite z-score [5] | z-score [6] | composite z-score [7] | composite z-score [8] | composite z-score [9] | composite z-score [10] |
| --- | --- | --- | --- | --- | --- | --- | --- | --- | --- | --- |
| O=C1O[C@H](c2ccccc2)[C@H](c2ccccc2)N2[C@H]1[C@@H](C(=O)N1CCCCCCC1)[C@]1(C(=O)Nc3ccc(C#CC4=CCCCC4)cc31)[C@H]2c1ccc(OCCO)cc1 | 1.53 | 0.42 (inactive) | -2.08 (inactive) | 2.79 (inactive) | 3.7 | 2.64 (inactive) | 1.72 | 1.72 | 1.02 | 1.07 |
| COc1ccc([Si](C)(C)[C@@H]2[C@@H](CC(=O)N3CCC[C@H]3CO)O[C@]3(C(=O)N(c4ccccc4)c4ccccc43)[C@H]2C)cc1 | 1.54 | -1.57 (inactive) | -0.589 (inactive) | -1.79 (inactive) | 2.37 | 2.79 (inactive) | -0.256 | 0.999 | 1.03 | 0.0436 |
| C=CC(=C)[C@H]1Oc2ccccc2S(=O)(=O)N2CCC[C@@H]12 | -1.3 | -0.946 (inactive) | -2.71 (inactive) | -0.601 (inactive) | -0.562 | -0.504 (inactive) | 0.0189 | 0.518 | -0.406 | -0.152 |
| C=C(/C(=C/C[C@H](OC(C)=O)c1ccccc1OCCO)c1cnc2ccccc2c1)C(C)C | 0.491 | 0.0556 (inactive) | -0.0759 (inactive) | 1.11 (inactive) | 1.85 | -0.0733 (inactive) | -0.0251 | 1.24 | 0.909 | -0.044 |
| COc1ccccc1CN1C(=O)c2ccccc2[C@@]2(Cc3ccccc3N(CC(C)C)C2=O)[C@@H]1c1ccc(CO)cc1 | 0.545 | -0.928 (inactive) | 0.189 (inactive) | -1.03 (inactive) | -0.359 | -0.0514 (inactive) | -0.122 | -0.19 | -0.285 | -0.127 |
| C=C[C@H](C)[C@@H](OC(=O)Nc1ccc(OC)cc1)c1ccc(O)c2ccccc12 | 0.0444 | -24.6 (active) | -20.8 (active) | -3.58 (inactive) | 1.63 | 0.431 (inactive) | -0.266 | 0.823 | 0.0291 | -0.275 |
| CN1C(=O)C2C=CC(C(O)c3ccco3)N(Nc3ccccc3)C2C1=O (stereo not given) | 0.941 | 0.312 (inactive) | 0.899 (inactive) | 1.74 (inactive) | 2.52 | -1.37 (inactive) | 0.0569 | 0.139 | 0.275 | -0.0976 |
| C[C@@]1([C@@H](NC(=O)c2ccc(-c3ccccc3)cc2)c2ccc(Cl)cc2)C[C@H]1C1CCCCC1 | 0.497 | 0.823 (inactive) | -3.48 (inactive) | 1.6 (inactive) | 2.54 | -0.586 (inactive) | 0.101 | 0.118 | 0.73 | 0.302 |
| N#Cc1ccc(NN2C(C(O)C(c3ccccc3)c3ccccc3)C=CC3C(=O)N(c4ccccc4)C(=O)C32)cc1 (stereo not given) | 1.07 | 0.43 (inactive) | 1.25 (inactive) | 5.53 (inactive) | 3.58 | -0.0873 (inactive) | 0.167 | 0.297 | 1.01 | 0.0981 |
| CN(C)C(=O)[C@]1(Cc2ccccc2N=[N+]=[N-])N=C(c2ccc(OCCCO)cc2)O[C@@H]1c1ccccc1N=[N+]=[N-] | 1.55 | -2.43 (inactive) | -2.73 (inactive) | 4.05 (inactive) | 3.2 | 0.799 (inactive) | 0.191 | 0.923 | 1.07 | -0.0111 |
| COc1ccc([C@H]2OC[C@@H]3C[C@@H](Cc4ccccc4)C(=O)N32)cc1 | 0.758 | -2.03 (inactive) | -3.18 (inactive) | 4.07 (inactive) | 0.0239 | -0.468 (inactive) | -0.103 | 0.892 | 0.75 | -0.0299 |
